Reference: PubChem BioAssay (Tox21)
Inconclusive results are not listed. The source holds several records for some structures; these can differ, active in one and inactive in another. Active and inactive are the calls of the source. Unless noted, calls come from the whole dose curve; as a rule, active = well fitted cell-killing curve with a large enough effect in the repeat runs; inconclusive = weak or mixed curves, or effect the other way; inactive = no such curve, though single readings can be large or run the other way.

Test: qHTS assay for small molecule activators of the heat shock response signaling pathway - cell viability counter screen (AID 743209); note: nearly all actives have a fitted effect of over 50% in size
Conditions: HSE-bla HeLa viability, CellTiter-Glo luminescence, 5 h; series mostly up to 62.6 µM; activity change, negative = cytotoxicity: at the top concentration
In short: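 Cytotoxicity counter screen run in parallel with the HSE beta-lactamase reporter, using the same wells. HeLa HSE-bla cells received compound for 5 h at 37 C; ATP-based CellTiter-Glo luminescence was measured after 30 min at room temperature.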
% is set by controls: 0 for no effect and ±100 for the full control effect; potency is the fitted concentration of half-maximal effect.

Question: For `Cc1ccc2oc(CN(Cc3ccccc3)C(=O)Nc3c(F)cc(F)cc3F)c(-c3ccc(Cl)cc3)c2c1`, which “activity change, negative = cytotoxicity” value is on record?
Answer: -1.37% (inactive)

Question: Which “activity change, negative = cytotoxicity” value does the source give for `CN1CCC(Nc2ncc3ncnc(Nc4ccc(F)c(Cl)c4)c3n2)CC1` here?
Answer: -1.27% (inactive)

Question: With `O=C1C=CC(=O)N1` as the compound, how does the Potency read?
Answer: 20 µM (active)

Question: For `CCc1cc(SCc2sc(-c3ccc(C(F)(F)F)cc3)nc2CN2CCN(c3ccc(OC)cc3)CC2)ccc1OCC(=O)O`, which Potency is on record?
Answer: 24.5 µM (active)

Question: With `CC(C)CCCCCCCCCCCCCCC(=O)O` as the compound, how does the Potency read?
Answer: 24.5 µM (active)

Question: Which Potency does the source give for `Cc1ccc(O)c(C(C)(C)C)c1` here?
Answer: 24.5 µM (active) and inactive

Question: Which Potency does the source give for `CCCCc1oc2ccc(NS(C)(=O)=O)cc2c1C(=O)c1ccc(OCCCN(CCCC)CCCC)cc1` here?
Answer: 29.8 µM (active)

Question: With `Cc1cccc(CN2CCN(C(c3ccccc3)c3ccc(Cl)cc3)CC2)c1` (stereo not given) as the compound, how does the “activity change, negative = cytotoxicity” value read?
Answer: -12.9% (inactive)

Question: Which Potency does the source give for `O=C(Nc1cccc(Cl)c1)OCC#CCCl` here?
Answer: 19.5 µM (active)

Question: With `Cc1onc(-c2c(Cl)cccc2Cl)c1C(=O)N[C@@H]1C(=O)N2[C@@H]1SC(C)(C)[C@@H]2C(=O)O` as the compound, how does the “activity change, negative = cytotoxicity” value read?
Answer: 2.69% (inactive)

Question: With `O=C1c2c(O)ccc(Nc3ccc(CCO)cc3)c2C(=O)c2c([N+](=O)[O-])ccc(O)c21` as the compound, how does the “activity change, negative = cytotoxicity” value read?
Answer: -0.274% (inactive)

Question: For `Fc1ccc([C@@H]2CCNC[C@H]2COc2ccc3c(c2)OCO3)cc1`, which “activity change, negative = cytotoxicity” value is on record?
Answer: 10% (inactive)

Question: Which Potency does the source give for `CCCN(CCC)c1c([N+](=O)[O-])cc(C(F)(F)F)c(N)c1[N+](=O)[O-]` here?
Answer: 34.6 µM (active)

Question: For `Oc1ccc2c(c1)-c1ccccc1C2`, which “activity change, negative = cytotoxicity” value is on record?
Answer: -8.73% (inactive)

Question: Which “activity change, negative = cytotoxicity” value does the source give for `Oc1c(Cl)cc(Cl)c2cccnc12` here?
Answer: -4.11% (inactive)

Question: With `Oc1cccc(-c2c3nc(c(-c4cccc(O)c4)c4ccc([nH]4)c(-c4cccc(O)c4)c4nc(c(-c5cccc(O)c5)c5ccc2[nH]5)CC4)C=C3)c1` as the compound, how does the “activity change, negative = cytotoxicity” value read?
Answer: -22.9% (inactive)

Question: For `C=C(C)C(=O)OCC[N+](C)(C)C`, which “activity change, negative = cytotoxicity” value is on record?
Answer: -0.246% (inactive)

Question: For `CCCCCCCC[N+](CCCCCCCC)(CCCCCCCC)CCCCCCCC`, which Potency is on record?
Answer: 4.89 µM (active)

Question: For `COc1cccc(N)c1`, which “activity change, negative = cytotoxicity” value is on record?
Answer: 1.48% [at 81.1 µM] (inactive)

Question: Which Potency does the source give for `CCCC1O[C@@H]2C[C@H]3[C@@H]4CCC5=CC(=O)C=C[C@]5(C)[C@H]4[C@@H](O)C[C@]3(C)[C@]2(C(=O)CO)O1` (stereo not given in full) here?
Answer: inactive

Question: With `N#CSc1ccc(N)c([N+](=O)[O-])c1` as the compound, how does the “activity change, negative = cytotoxicity” value read?
Answer: -21.8% [at 81.1 µM] (inactive)

Question: Which Potency does the source give for `On1ccccc1=S` here?
Answer: 0.153 µM (active)

Question: With `CC1=C(C(=O)OC(C)C)C(c2cccc([N+](=O)[O-])c2)C(C(=O)OC2CN(C(c3ccccc3)c3ccccc3)C2)=C(N)N1` (stereo not given) as the compound, how does the Potency read?
Answer: 10.6 µM (active)

Question: For `COc1ccc(C(=O)/C(Br)=C\C(=O)O)cc1`, which “activity change, negative = cytotoxicity” value is on record?
Answer: -18.7% (inactive)

Question: For `O=C1Cc2cc(CCN3CCN(c4nsc5ccccc45)CC3)c(Cl)cc2N1`, which “activity change, negative = cytotoxicity” value is on record?
Answer: -6.78% (inactive)

Question: For `C=CC(=O)OCC(CO)(COCC(COC(=O)C=C)(COC(=O)C=C)COC(=O)C=C)COC(=O)C=C`, which Potency is on record?
Answer: 2.72 µM (active)

Question: With `CSc1ccc2c(c1)C(N1CCN(C)CC1)Cc1ccccc1S2` (stereo not given) as the compound, how does the “activity change, negative = cytotoxicity” value read?
Answer: -8.7% (inactive)

Question: With `Oc1ccc2cc(SSc3ccc4cc(O)ccc4c3)ccc2c1` as the compound, how does the Potency read?
Answer: inactive

Question: With `Cc1nc(-c2ccc3c(c2)CCN(CCC2CCC(NC(=O)/C=C/c4ccc(F)cc4)CC2)CC3)no1` (stereo not given) as the compound, how does the “activity change, negative = cytotoxicity” value read?
Answer: 14.3% [at 29.1 µM] (inactive)

Test: qHTS assay for small molecule activators of the heat shock response signaling pathway (AID 743210; active = well fitted activation curve with a large enough effect in the signal ratio in the repeat runs, with a control signal flat, not every such curve was filed as active; the % refers to the signal ratio;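 for activation: HeLa cells with beta-lactamase reporter driven by heat shock elements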)
Conditions: HeLa HSE-bla reporter, beta-lactamase ratio, 5 h; series mostly up to 62.6 µM; activation: at the top concentration
In short: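 Fluorescence from a cleaved B/G FRET substrate (2.5 h, room temp) reports HSE-driven beta-lactamase in HeLa cells treated 5 h at 37 C with DMSO-dissolved compounds.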

Question: For `Cc1ccc(-n2nc(C(C)(C)C)cc2NC(=O)Nc2ccc(OCCN3CCOCC3)c3ccccc23)cc1`, which “activation” value is on record?
Answer: -0.22% (inactive)

Question: For `CN1CCC(Nc2ncc3ncnc(Nc4ccc(F)c(Cl)c4)c3n2)CC1`, which Potency is on record?
Answer: 13.9 µM (active)

Question: With `Cc1ccc(O)c(C(C)(C)C)c1` as the compound, how does the “activation” value read?
Answer: 5.01% (inactive)

Question: For `Cc1cccc(CN2CCN(C(c3ccccc3)c3ccc(Cl)cc3)CC2)c1` (stereo not given), which “activation” value is on record?
Answer: 1.17% (inactive)

Question: With `O=C1c2c(O)ccc(Nc3ccc(CCO)cc3)c2C(=O)c2c([N+](=O)[O-])ccc(O)c21` as the compound, how does the “activation” value read?
Answer: 3.11% (inactive)

Question: With `Fc1ccc([C@@H]2CCNC[C@H]2COc2ccc3c(c2)OCO3)cc1` as the compound, how does the “activation” value read?
Answer: 5.5% (inactive)

Question: With `Oc1ccc2c(c1)-c1ccccc1C2` as the compound, how does the “activation” value read?
Answer: -0.765% (inactive)

Question: With `C=C(C)C(=O)OCC[N+](C)(C)C` as the compound, how does the “activation” value read?
Answer: -1.61% (inactive)

Question: Which “activation” value does the source give for `COc1cccc(N)c1` here?
Answer: 0% [at 81.1 µM] (inactive)

Question: For `CCCC1O[C@@H]2C[C@H]3[C@@H]4CCC5=CC(=O)C=C[C@]5(C)[C@H]4[C@@H](O)C[C@]3(C)[C@]2(C(=O)CO)O1` (stereo not given in full), which Potency is on record?
Answer: inactive

Question: Which “activation” value does the source give for `CSc1ccc2c(c1)C(N1CCN(C)CC1)Cc1ccccc1S2` (stereo not given) here?
Answer: 4.54% (inactive)
